Source: PubChem BioAssay
Activity calls are given as the source filed them.

Columns and labels:
[1] = system: Noggin (protein binding on small-molecule microarray); test: small molecules binding Noggin protein – biochemical, 635/667 nm fluorescence, primary screen (AID 1095); details: 635 nm fluorescence, higher = more signal;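 also: score merges 667 nm feature fluorescence with signal to noise over triplicate slides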
[2] = target: Neurogenic locus notch homolog protein 3 (Homo sapiens) (UniProt Q9UM47); test: small molecules binding NOTCH3 protein – biochemical, 635/667 nm fluorescence, primary screen (AID 1096); details: small-molecule microarray, 635 nm fluorescence, higher = more signal
[3] = probe aEGFR binding to arrayed compounds – biochemical, biotinylated probe, 635/667 nm fluorescence, primary screen (AID 1097); details: small-molecule microarray, higher = more signal;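 also: probe is a biotinylated anti-EGFR antibody binding compounds printed on slides; score combines fluorescence near 667 nm and signal to noise of each spot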
[4] = system: Plasmodium falciparum Sir2 (PF13_0152, Sir2A); test: Plasmodium falciparum Sir2A binding compounds – biochemical, small-molecule microarray, 635 nm fluorescence, primary screen (AID 1098); details: fluorescence 635 nm, higher = more signal;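 also: score merges spot fluorescence intensity with its signal-to-noise ratio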
[5] = probe aDKK1 binding to arrayed compounds – biochemical, biotinylated probe, 635/667 nm fluorescence, primary screen (AID 1099); details: small-molecule microarray, higher = more signal;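 also: score merges 667nm spot fluorescence with signal to noise across triplicate slides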
[6] = probe aCHRDL2 binding to arrayed compounds – biochemical, biotinylated probe, 635/667 nm fluorescence, primary screen (AID 1100); details: small-molecule microarray, higher = more signal
[7] = change in splice reporter luminescence, either direction, cell-based, HEK293, spliceosome inhibition project, primary screen (AID 1101); details: HEK293 splicing luciferase reporter, 24 h, higher = more signal, called active from +8 up or from −8 down;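 also: HEK293 cells carrying a splicing-competent luciferase reporter gene; test concentration not given here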
[8] = target: Fibroblast growth factor 10 (Homo sapiens) (UniProt O15520); test: compounds binding fibroblast growth factor 10 – biochemical, small-molecule microarray, 635 nm fluorescence, primary screen (AID 1102); details: FGF10 binding, fluorescence 635 nm, higher = more signal
[9] = system: glycogen synthase kinase-3 (GSK3A per assay name; protocol says GSK3B); test: compounds binding glycogen synthase kinase-3 – biochemical, small-molecule microarray, 635 nm fluorescence, GSK3A, primary screen (AID 1103); details: fluorescence 635 nm, higher = more signal; also: the record names both GSK3A and GSK3B
[10] = target: Epidermal growth factor receptor (Homo sapiens) (UniProt P00533); test: compounds binding epidermal growth factor receptor – biochemical, small-molecule microarray, 635 nm fluorescence, primary screen (AID 1104); details: EGFR binding, higher = more signal;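 also: score merges 667 nm emission intensity with spot signal to noise over triplicate slides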
[11] = target: Follistatin-related protein 3 (Homo sapiens) (UniProt O95633); test: compounds binding follistatin-related protein 3 – biochemical, small-molecule microarray, 635 nm fluorescence, primary screen (AID 1105); details: FSTL3 binding, higher = more signal;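 also: score merges emission near 667 nm and signal to noise per printed spot across three slides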
[12] = target: Dickkopf-related protein 1 (Homo sapiens) (UniProt O94907); test: small molecules binding DKK1 protein – biochemical, small-molecule microarray, 635 nm fluorescence scan, primary screen (AID 1106); details: higher = more signal;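 also: score merges emission near 667 nm with signal to noise over three replicate slides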
[13] = system: Inhibin beta A chain (activin A); test: small molecules binding activin A – biochemical, small-molecule microarray, 635 nm fluorescence scan, primary screen (AID 1107); details: INHBA, higher = more signal;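 also: mouse activin A protein probed at 4.33 µg/mL on printed slides; score merges bound-protein fluorescence near 667 nm with spot signal-to-noise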
[14] = system: Human papillomavirus type 1a protein E7 (residues 44-93); test: small molecules binding HPV E7 44-93 – biochemical, small-molecule microarray, residues 44-93, 635 nm fluorescence, primary screen (AID 1108); details: fluorescence 635 nm, higher = more signal;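 also: E7 fragment applied at 1 µg/mL in TBST for 1 h at 4 C; score combines spot fluorescence with its signal to noise ratio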
[15] = hepatitis C replication reporter changes, two-sided – Huh7 cells, luciferase reporter, HCV replication inhibitor project, primary screen (AID 1109); details: Huh7 HCV replicon luciferase reporter, 48 h; higher = more signal;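 also: huh7 hepatoma cells harbouring a luciferase neomycin HCV replicon reporter; luciferase luminescence as measure of HCV replicon replication; test concentration not given here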
[16] = target: Left-right determination factor 2 (Homo sapiens) (UniProt O00292); test: small molecules binding LEFTY2 protein – biochemical, small-molecule microarray, 635 nm fluorescence scan, primary screen (AID 1110); details: higher = more signal
[17] = target: Calmodulin-1 (Homo sapiens) (UniProt P0DP23); test: small molecules binding calmodulin-1 with EGTA – biochemical, small-molecule microarray, Cy5-labelled CALM1, profiling panel (AID 1111); details: Cy5-CALM1 binding fluorescence, higher = more signal;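 also: labelled calmodulin applied in Tris saline Tween buffer holding calcium plus EGTA and DTT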
[18] = target: Calmodulin-1 (Homo sapiens) (UniProt P0DP23); test: small molecules binding Ca-loaded calmodulin-1 – biochemical, small-molecule microarray, Cy5-labelled CALM1, plus calcium, artefact control for SMM control-protein annotation, profiling panel (AID 1112); details: Cy5-CALM1 binding fluorescence, higher = more signal;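 also: score merges spot fluorescence with signal to noise from triplicate slides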
[19] = probe aWnt5a binding to arrayed compounds – biochemical, biotinylated probe, 635/667 nm fluorescence, primary screen (AID 1113); details: small-molecule microarray, higher = more signal;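 also: score merges 667 nm fluorescence intensity with signal-to-noise per printed feature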
[20] = probe aShh binding to arrayed compounds – biochemical, biotinylated probe, 635/667 nm fluorescence, primary screen (AID 1114); details: small-molecule microarray, higher = more signal;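 also: probe is biotin-labelled aShh protein from a stem cell growth factor screen; measures binding of labelled protein to compounds printed on the slide; score merges feature fluorescence at 667 nm with signal-to-noise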

Left-right determination factor 2 (Homo sapiens), sequence (O00292 whole entry, looked up): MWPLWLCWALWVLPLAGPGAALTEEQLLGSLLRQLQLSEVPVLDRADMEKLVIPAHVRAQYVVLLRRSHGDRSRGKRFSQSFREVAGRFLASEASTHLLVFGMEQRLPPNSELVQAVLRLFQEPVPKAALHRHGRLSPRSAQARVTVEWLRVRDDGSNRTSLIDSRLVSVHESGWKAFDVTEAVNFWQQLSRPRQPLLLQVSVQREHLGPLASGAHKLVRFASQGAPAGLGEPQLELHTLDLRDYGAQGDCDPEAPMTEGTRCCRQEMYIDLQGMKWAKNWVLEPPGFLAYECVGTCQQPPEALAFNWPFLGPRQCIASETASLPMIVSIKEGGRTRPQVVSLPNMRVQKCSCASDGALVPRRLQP
Dickkopf-related protein 1 (Homo sapiens), sequence (O94907 whole entry, looked up): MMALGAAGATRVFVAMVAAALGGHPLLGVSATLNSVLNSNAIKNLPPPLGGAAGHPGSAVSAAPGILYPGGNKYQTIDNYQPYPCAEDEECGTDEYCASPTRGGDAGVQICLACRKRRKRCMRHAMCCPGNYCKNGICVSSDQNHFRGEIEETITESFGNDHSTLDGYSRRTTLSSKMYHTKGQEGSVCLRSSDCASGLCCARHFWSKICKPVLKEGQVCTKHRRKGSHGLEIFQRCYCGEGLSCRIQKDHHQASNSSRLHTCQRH
Epidermal growth factor receptor (Homo sapiens), sequence (P00533 whole entry, looked up): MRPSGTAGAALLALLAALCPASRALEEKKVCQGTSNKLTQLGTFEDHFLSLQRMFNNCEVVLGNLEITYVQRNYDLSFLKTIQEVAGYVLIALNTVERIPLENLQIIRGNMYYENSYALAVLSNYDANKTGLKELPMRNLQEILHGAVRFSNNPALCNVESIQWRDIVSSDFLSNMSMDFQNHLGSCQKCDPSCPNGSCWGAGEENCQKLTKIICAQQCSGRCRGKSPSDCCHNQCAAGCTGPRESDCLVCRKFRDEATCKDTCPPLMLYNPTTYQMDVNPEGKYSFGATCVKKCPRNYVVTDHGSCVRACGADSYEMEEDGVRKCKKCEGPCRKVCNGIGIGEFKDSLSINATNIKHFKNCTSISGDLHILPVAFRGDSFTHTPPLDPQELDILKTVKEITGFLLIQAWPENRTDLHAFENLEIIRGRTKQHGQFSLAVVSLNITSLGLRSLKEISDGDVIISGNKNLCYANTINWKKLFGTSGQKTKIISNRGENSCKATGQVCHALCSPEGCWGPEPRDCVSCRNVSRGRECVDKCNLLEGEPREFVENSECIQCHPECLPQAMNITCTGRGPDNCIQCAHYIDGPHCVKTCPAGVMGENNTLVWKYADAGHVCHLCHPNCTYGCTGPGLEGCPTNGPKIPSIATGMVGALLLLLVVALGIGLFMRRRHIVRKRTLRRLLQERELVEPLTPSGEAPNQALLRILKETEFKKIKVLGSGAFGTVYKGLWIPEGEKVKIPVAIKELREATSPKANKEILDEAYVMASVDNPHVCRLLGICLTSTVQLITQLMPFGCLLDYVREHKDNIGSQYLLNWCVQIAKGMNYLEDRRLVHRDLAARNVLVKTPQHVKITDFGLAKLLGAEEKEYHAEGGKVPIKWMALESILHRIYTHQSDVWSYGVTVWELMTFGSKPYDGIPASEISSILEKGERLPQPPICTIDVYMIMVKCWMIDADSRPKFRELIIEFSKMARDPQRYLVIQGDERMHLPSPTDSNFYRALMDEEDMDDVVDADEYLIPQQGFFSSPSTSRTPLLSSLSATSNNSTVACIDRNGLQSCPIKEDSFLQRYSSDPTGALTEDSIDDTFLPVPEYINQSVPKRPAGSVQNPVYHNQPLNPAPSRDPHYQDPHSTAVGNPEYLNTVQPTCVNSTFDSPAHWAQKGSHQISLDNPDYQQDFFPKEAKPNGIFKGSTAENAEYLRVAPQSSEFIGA
Neurogenic locus notch homolog protein 3 (Homo sapiens), sequence (Q9UM47 whole entry, looked up): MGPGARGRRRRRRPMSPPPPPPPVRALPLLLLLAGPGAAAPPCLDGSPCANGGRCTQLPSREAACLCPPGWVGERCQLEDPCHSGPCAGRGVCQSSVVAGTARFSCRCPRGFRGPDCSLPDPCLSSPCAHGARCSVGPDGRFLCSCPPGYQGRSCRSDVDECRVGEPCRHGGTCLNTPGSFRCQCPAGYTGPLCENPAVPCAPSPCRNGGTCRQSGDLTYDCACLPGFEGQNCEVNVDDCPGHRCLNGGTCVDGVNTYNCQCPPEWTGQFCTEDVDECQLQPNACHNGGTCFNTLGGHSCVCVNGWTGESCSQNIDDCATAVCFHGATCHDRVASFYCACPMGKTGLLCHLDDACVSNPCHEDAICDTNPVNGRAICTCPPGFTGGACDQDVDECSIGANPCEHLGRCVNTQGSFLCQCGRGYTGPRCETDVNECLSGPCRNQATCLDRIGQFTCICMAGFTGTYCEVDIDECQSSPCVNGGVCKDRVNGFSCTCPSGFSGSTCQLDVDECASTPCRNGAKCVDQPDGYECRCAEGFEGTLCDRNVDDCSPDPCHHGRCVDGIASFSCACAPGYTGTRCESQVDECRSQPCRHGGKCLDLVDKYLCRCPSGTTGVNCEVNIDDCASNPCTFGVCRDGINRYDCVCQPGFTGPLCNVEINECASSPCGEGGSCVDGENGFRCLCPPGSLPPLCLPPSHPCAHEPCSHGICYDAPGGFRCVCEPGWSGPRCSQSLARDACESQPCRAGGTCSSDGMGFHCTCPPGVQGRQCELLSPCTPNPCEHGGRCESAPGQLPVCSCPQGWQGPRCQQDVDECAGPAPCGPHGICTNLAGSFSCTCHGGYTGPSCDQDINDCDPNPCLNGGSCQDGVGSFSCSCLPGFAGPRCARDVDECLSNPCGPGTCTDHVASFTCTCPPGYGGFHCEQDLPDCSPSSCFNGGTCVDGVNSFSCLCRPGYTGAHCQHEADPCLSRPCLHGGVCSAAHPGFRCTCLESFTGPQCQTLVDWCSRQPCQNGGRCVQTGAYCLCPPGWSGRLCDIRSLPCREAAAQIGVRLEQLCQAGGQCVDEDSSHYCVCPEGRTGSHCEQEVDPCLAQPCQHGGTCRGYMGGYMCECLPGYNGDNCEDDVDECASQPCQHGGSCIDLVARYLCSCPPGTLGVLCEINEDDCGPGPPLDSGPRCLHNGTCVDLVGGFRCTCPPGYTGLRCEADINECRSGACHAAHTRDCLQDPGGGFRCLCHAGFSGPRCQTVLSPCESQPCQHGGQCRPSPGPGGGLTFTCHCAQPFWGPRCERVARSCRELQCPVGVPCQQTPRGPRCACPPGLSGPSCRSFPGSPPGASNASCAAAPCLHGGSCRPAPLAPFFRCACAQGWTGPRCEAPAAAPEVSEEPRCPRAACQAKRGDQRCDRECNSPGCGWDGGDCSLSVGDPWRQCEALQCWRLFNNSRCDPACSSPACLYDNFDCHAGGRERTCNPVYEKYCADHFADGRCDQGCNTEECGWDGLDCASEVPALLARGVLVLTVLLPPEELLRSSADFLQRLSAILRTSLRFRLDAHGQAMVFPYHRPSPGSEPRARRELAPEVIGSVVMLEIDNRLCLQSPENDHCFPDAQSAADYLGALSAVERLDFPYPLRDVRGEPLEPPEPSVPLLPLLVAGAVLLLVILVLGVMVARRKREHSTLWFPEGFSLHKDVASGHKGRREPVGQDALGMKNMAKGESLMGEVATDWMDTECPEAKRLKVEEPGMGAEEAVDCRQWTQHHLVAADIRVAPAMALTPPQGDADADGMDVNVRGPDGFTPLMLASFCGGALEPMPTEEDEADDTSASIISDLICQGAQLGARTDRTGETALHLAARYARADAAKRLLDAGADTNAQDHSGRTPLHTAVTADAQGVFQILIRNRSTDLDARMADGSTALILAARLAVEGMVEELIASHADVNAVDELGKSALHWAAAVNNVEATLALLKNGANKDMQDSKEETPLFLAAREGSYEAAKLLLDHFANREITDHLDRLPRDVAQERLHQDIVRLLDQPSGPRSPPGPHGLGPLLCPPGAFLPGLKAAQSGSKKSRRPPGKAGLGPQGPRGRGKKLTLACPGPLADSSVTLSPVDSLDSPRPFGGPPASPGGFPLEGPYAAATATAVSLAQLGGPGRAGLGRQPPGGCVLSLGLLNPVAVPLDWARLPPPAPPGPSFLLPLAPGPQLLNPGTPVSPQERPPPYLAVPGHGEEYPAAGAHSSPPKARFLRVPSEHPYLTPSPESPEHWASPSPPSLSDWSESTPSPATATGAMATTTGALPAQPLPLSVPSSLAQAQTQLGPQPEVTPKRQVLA
Fibroblast growth factor 10 (Homo sapiens), sequence (O15520 whole entry, looked up): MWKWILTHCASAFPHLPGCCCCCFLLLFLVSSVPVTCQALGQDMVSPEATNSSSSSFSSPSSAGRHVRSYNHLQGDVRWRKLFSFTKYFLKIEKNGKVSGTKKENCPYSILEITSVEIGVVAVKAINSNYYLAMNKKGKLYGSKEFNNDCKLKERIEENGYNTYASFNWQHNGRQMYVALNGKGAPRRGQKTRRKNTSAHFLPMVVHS
Follistatin-related protein 3 (Homo sapiens), sequence (O95633 whole entry, looked up): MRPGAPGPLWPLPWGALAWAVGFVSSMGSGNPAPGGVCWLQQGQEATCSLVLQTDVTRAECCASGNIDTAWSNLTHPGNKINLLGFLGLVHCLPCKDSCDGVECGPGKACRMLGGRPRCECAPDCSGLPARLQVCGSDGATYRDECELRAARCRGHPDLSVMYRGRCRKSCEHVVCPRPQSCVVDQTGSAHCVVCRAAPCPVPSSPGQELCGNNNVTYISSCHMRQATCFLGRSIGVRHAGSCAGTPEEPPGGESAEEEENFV

Row | SMILES | composite z-score [1] | composite z-score [2] | composite z-score [3] | composite z-score [4] | composite z-score [5] | composite z-score [6] | z-score [7] | composite z-score [8] | composite z-score [9] | composite z-score [10] | composite z-score [11] | composite z-score [12] | composite z-score [13] | composite z-score [14] | z-score [15] | composite z-score [16] | composite z-score [17] | composite z-score [18] | composite z-score [19] | composite z-score [20]
1 | O=C1O[C@H](c2ccccc2)[C@H](c2ccccc2)N2[C@H]1[C@@H](C(=O)Nc1nc3ccccc3s1)[C@]1(C(=O)Nc3ccc(C#CCCO)cc31)[C@H]2c1ccccc1OCCO | 0.244 | 0.912 | 0.0381 | 1.35 | 0.676 | 0.784 | -0.0121 (inactive) | 0.545 | 1.31 | 0.289 | 0.892 | 0.328 | 0.793 | 0.793 | -1.79 | 0.537 | 1.74 | 0.439 | 0.0849 | 0.355
2 | CC(C)[C@@H](C(=O)O)n1cc(-c2ccccn2)nn1 | 0.332 | 0.309 | -0.0508 | -0.0369 | 0.98 | 0.33 | -0.015 (inactive) | 0.0739 | 0.428 | 0.278 | 0.0231 | 0.418 | 0.805 | 0.465 | -0.187 | 0.249 | 0.51 | 0.556 | -0.0216 | 0.0039
3 | [N-]=[N+]=NCc1ccccc1C[C@]1(C(=O)NCc2ccccc2)N=C(c2ccc(OCCCO)cc2)O[C@H]1c1ccccc1 | -0.577 | 0.224 | 0.1 | 1.01 | 1.51 | 1.28 | 0.359 (inactive) | 0.19 | -0.516 | -0.864 | -0.565 | -1.03 | 0.928 | 0.508 | -1.95 | -0.941 | 1.82 | 1.36 | 0.108 | 0.23
4 | COCCCNC(=O)[C@@]1(CCS(=O)(=O)c2ccccc2)N=C(c2ccc(OCCCO)cc2)O[C@H]1c1ccccc1CN=[N+]=[N-] | 1.9 | 1.07 | 0.242 | 1.14 | 1.17 | 1.12 | -0.594 (inactive) | 1.14 | 1.31 | 0.184 | 0.847 | 0.245 | 1.22 | 1.13 | -2.04 | 0.266 | 2.02 | 0.986 | 0.183 | 0.81
5 | C=C1C=C(Br)C2(OCCCO2)[C@H]2OC12 (stereo not given in full) | 0.104 | 0.0347 | -0.076 | 0.313 | -0.118 | -0.533 | -0.0861 (inactive) | 0.125 | 0.259 | 0.442 | 0.322 | 0.536 | 0.831 | -0.524 | 1.38 | 0.333 | -0.367 | -0.755 | -0.176 | 0.0684
6 | CC(C)[Si](C#C[Si](C(C)C)(C(C)C)C(C)C)(O[C@H](C)c1cn([C@H](C)c2ccccc2)nn1)C(C)C | 0.5 | 0.987 | -0.0525 | 0.366 | 0.106 | 0.351 | -1.8 (inactive) | 0.597 | 0.339 | 0.292 | 0.806 | 0.538 | -0.269 | 0.946 | 0.0537 | 0.188 | 0.242 | -0.479 | -0.131 | -0.138
7 | C=C(COC)C(=O)CC[C@H](OC(=O)c1cccnc1)c1cccc(OCCO)c1 | 1.29 | 0.176 | 0.431 | 0.935 | 0.706 | 0.169 | -0.686 (inactive) | 1.09 | 0.538 | 0.041 | 0.431 | 0.994 | 1.23 | -0.298 | -0.87 | 0.203 | -0.638 | -0.282 | 0.506 | 0.841
8 | O=C1c2ccccc2[C@](Cc2ccccc2I)(C(=O)O)[C@H](c2ccc(CO)cc2)N1Cc1ccccc1Cl | -0.168 | 0.239 | -0.104 | 0.96 | 0.815 | 1.06 | 0.0252 (inactive) | 0.235 | -0.0679 | -0.197 | 0.521 | 0.697 | 0.623 | 1.15 | -0.219 | -0.0287 | 1.56 | 0.586 | -0.163 | -0.189
9 | CC(C)N1CC=CC23O[C@@H]4/C=C\CCCOC(=O)C4[C@H]2C(=O)N(CCCO)[C@@H]3C1=O (stereo not given in full) | -1.17 | 0.0751 | -0.285 | 2.12 | -0.201 | 0.787 | 0.073 (inactive) | -0.352 | -0.762 | -1.64 | -1.07 | -1 | 0.967 | -0.0197 | -0.597 | -1.83 | -0.311 | 0.412 | -0.14 | -0.0959
10 | C=CCN1C(=O)[C@]2(O[C@H](CCn3cc([C@H](O)c4ccccc4)nn3)[C@@H]([Si](C)(C)c3ccc(OC)cc3)[C@@H]2C)c2cc(N3CCOC3=O)ccc21 | -0.394 | -0.583 | -0.232 | 0.147 | -0.228 | 0.0778 | -2.35 (inactive) | -0.57 | 0.387 | -0.754 | -0.577 | -0.272 | 0.147 | 0.724 | -3.64 | -0.69 | -0.169 | -0.367 | -0.16 | -0.043
11 | CC(C)NC(=O)[C@@H]1c2ccccc2C(=O)N(Cc2cc(F)cc(C(F)(F)F)c2)[C@H]1c1ccc(CO)cc1 | -1.34 | -0.706 | 0.0629 | 1.51 | 0.478 | 0.94 | -1.05 (inactive) | -0.535 | -0.825 | -0.979 | -1.17 | -0.833 | -0.476 | 0.719 | 0.32 | -0.556 | 0.343 | 0.916 | -0.25 | -0.321
12 | CC(C)CCC[C@@H](C)[C@H]1CC[C@@]2(C)C3=C(CC[C@]12C)[C@@]1(C)CC[C@H](OC(=O)CCl)C(C)(C)C1CC3 (stereo not given in full) | 0.44 | 0.847 | 0.0143 | 0.346 | -0.0827 | -0.49 | 0.0767 (inactive) | 0.471 | 0.684 | 0.372 | 0.675 | 0.604 | 0.0773 | 0.637 | -0.143 | 0.448 | -0.0581 | -0.552 | 0.0115 | -0.424
13 | O=C1O[C@H](c2ccccc2)[C@H](c2ccccc2)N2[C@H]1[C@@H](C(=O)NC[C@H](O)c1ccccc1)[C@]1(C(=O)Nc3ccc(C#CC4(O)CCCCCC4)cc31)[C@H]2c1ccc(O)cc1 | 0.927 | 1.1 | 0.0425 | 0.59 | 0.601 | 0.471 | 1.13 (inactive) | 1.05 | 1.15 | 0.251 | 0.715 | 0.324 | -0.0905 | 1.35 | 0.34 | 0.462 | 0.612 | 0.107 | -0.0542 | -0.0769
14 | CCOC(=O)C[C@H]1[C@H](OC(=O)Cc2ccc3c(c2)OCO3)[C@@H](NC(=O)c2ccc3ccccc3c2)c2cc(OCCCO)ccc2N1C(=O)c1ccc2ccccc2n1 | 0.235 | 0.808 | 0.0343 | 0.114 | -0.0522 | -0.0322 | -3.47 (inactive) | 0.18 | 0.0646 | 0.118 | 0.161 | 0.121 | 0.0739 | -0.13 | -1.43 | 0.0822 | 1.05 | 0.691 | -0.124 | -0.0769
15 | [N-]=[N+]=NCc1ccccc1C[C@@]1(C(=O)NCc2ccccc2)N=C(c2ccc(OCCCO)cc2)O[C@@H]1c1ccccc1 | -0.41 | -0.0209 | 0.0139 | 0.92 | 0.928 | 1.12 | -1.4 (inactive) | 0.185 | 0.6 | -0.471 | -0.159 | -0.373 | 0.661 | 0.212 | -3.05 | -0.592 | 1.43 | 1.21 | 0.0761 | 0.0644
16 | CCCCCCC#C[Si](O[C@H](c1ccccc1)c1cn(Cc2ccccc2)nn1)(C(C)C)C(C)C | 0.977 | 0.6 | 0.0334 | -0.068 | -0.0783 | -0.14 | -1.51 (inactive) | 0.232 | 0.305 | 0.302 | 0.388 | 0.279 | 0.403 | 0.382 | -1.93 | 0.367 | -0.0092 | 0.716 | -0.151 | -0.108
